Test results: paper PMC4336329 (PLoS ONE, 2015)
In all, about 310,000 compounds went through this assay and about 14,000 (4.5%) showed an effect of 50% or more. Effects have a minus sign here. This is one part of a sample in which strong results are shown more often than they occur.

Each molecule was assayed against human ether-à-go-go-related gene (hERG) potassium channel (human, UniProt Q12809) (assay: primary screen, population patch clamp on CHO cells stably expressing hERG; higher = less effect of the substance).
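Also: peak tail current of the secondary pulse compared with the same well before compound.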

Chain of human ether-à-go-go-related gene (hERG) potassium channel (Q12809 whole entry, looked up): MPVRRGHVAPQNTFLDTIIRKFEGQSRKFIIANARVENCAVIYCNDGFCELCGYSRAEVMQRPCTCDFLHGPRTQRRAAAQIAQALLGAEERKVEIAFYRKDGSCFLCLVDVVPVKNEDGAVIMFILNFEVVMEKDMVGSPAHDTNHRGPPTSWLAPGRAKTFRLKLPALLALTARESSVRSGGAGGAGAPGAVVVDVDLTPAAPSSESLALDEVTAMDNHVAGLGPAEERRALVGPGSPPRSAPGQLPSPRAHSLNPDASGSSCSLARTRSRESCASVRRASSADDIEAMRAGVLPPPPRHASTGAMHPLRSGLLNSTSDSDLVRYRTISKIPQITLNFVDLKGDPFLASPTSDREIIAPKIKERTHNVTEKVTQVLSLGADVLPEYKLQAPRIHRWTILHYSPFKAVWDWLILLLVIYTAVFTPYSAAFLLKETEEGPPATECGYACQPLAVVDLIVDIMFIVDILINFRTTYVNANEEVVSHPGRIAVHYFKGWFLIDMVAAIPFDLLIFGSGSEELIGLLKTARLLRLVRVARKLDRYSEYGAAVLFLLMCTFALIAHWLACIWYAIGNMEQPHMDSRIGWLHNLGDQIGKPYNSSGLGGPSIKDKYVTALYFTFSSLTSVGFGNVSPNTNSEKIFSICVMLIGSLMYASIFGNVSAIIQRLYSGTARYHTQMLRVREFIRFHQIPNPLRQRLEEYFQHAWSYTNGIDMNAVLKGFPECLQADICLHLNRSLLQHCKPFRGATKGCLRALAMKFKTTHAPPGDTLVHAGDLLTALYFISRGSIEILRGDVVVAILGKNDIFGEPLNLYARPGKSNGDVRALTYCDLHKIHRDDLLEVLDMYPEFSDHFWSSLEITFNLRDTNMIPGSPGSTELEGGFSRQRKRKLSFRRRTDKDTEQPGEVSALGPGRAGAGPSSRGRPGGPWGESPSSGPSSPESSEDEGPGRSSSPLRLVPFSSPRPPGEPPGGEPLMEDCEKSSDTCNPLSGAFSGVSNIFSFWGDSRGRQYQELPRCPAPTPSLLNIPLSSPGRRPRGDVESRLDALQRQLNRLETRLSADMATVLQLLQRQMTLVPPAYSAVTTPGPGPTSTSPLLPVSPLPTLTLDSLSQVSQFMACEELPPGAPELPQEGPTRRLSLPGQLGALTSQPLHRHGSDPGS

Structure (SMILES) | hERG current change (%, negative = inhibition) at 10uM
CCC(CC)C(=O)Nc1cc(C(=O)OC)ccc1C(=O)OC | -15.4%
COc1ccc2c(C)cc(N3CCN(c4ccc(F)cc4)CC3)nc2c1 | -25.7%
CC(=O)c1cccc(CN2CCC(n3nccc3NC(=O)CCc3ccccc3)CC2)c1 | -25.1%
O=C1C(NS(=O)(=O)c2cccs2)=C(N2CCOCC2)C(=O)c2ccccc21 | -40.8%
COc1cc(/C=C/CN2CCN(CCC(C)C)C(CCO)C2)ccc1O (centres unmarked) | 23%
O=C(Nc1cccc(F)c1)c1cccnc1 | 3.96%
CN(C)C=O.O=C(Nc1cccc(S(=O)(=O)NC2=NCCCCC2)c1)c1cc(-c2ccco2)nc2ccccc12 | 19.7%
FC(F)(F)c1cnc(N2CCN(C(=S)NCc3ccccc3)CC2)c(Cl)c1 | -11.3%
Cc1ccc(NC(=S)N(CCCN2CCN(C)CC2)Cc2cccs2)cc1C | -57%
CC(=O)c1ccc(S(=O)(=O)NC2CC(=O)N(c3ccc(Cl)cc3)C2)cc1 (centres unmarked) | -34.8%
Cc1cccc(N(Cc2cc3cc(C)ccc3[nH]c2=O)C(=O)c2cccs2)c1 | 5.95%
CCOc1ccc(N2CC(C(=O)NCCCc3ccccc3)CC2=O)cc1 (centres unmarked) | -51.2%
CCN1CCc2c(C#N)c(N3CCOCC3)nc(NCCO)c2C1 | 11.8%
Cc1ccc2c(c1)[C@@H]1CN(C)CC[C@@H]1N2S(=O)(=O)c1ccc([N+](=O)[O-])cc1.Cl | -75%
COc1cccc(NC(=O)c2cc([N+](=O)[O-])ccc2NC(=O)CNCC2CCCO2)c1 (centres unmarked) | -16.4%
O=C(NCCN1CCOCC1)c1cccc(S(=O)(=O)Nc2ccc(F)cc2)c1 | -5.27%
COc1cc([C@@H]2C[C@H]3CN(c4ccccc4)C(=O)[C@]34CCCN24)cc(OC)c1OC | -32%
COc1cccc(/C=C2\SC(=S)N(CCC(=O)NNC(=O)c3ccccc3OC)C2=O)c1 | 18.5%
CCC(c1nnnn1Cc1ccc(F)cc1)N1CCN(C2CCCCC2)CC1.Cl (centres unmarked) | -53%

Structure (SMILES) | hERG current change (%, negative = inhibition) at 10uM
COc1cc2c(cc1OC)C(C1c3cc4c(cc3CCN1C)OCO4)OC2=O (centres unmarked) | 4.1%
COc1ccc(CCN(Cc2cccs2)S(=O)(=O)c2ccc(-n3cnnn3)cc2)cc1OC | -52.5%
COc1ccccc1-c1nc(S(=O)(=O)c2ccccc2)c(N2CCCCC2)o1 | 14.4%
CCOC(=O)C1(Cc2ccc(Cl)cc2)CCN(Cc2ccon2)CC1 | -49.5%
CCOC(=O)N1CCN(C(=O)CCn2c(=S)[nH]c3cc(OCC)c(OCC)cc3c2=O)CC1 | -7.21%
CCCCn1c(N)c(NCc2ccccc2OC)c(=O)[nH]c1=O | 12.2%
O=c1c2ccccc2nnn1-c1ccc(Br)cc1 | 12%
CN1C(=O)C(=O)/C(=C(/O)c2ccc(Br)cc2)C1c1ccccc1F (centres unmarked) | 8.71%
CCOc1ccc(N2CC(C(=O)Nc3c(C)n(C)n(-c4ccccc4)c3=O)CC2=O)cc1 (centres unmarked) | 22.6%
CCOC(=O)C(O)(CCC(O)(C(=O)OCC)C(=O)OCC)C(=O)OCC | 5.85%
Cc1ccc(CCNC(=O)c2ccc3nc4ccccc4c(=O)n3c2)cc1 | 6.08%
O=C(NCCN1CCc2ccccc2C1)Nc1ccc(F)cc1 | -37.5%
O=C(NCc1ccncc1)C(=O)C1C(=O)Nc2ccccc21 (centres unmarked) | 11.6%
CCOc1cc(-c2cn(S(=O)(=O)c3cccc4nsnc34)nc2N)cc(OCC)c1OCC | 0.719%
CCCSc1nsc(NC(=O)C(c2ccccc2)c2ccccc2)n1 | 19.3%
Cc1cccc(C)c1OCC(=O)Nc1cccc(S(=O)(=O)N2CCCC2)c1 | 3.77%
COc1ccc(-c2[nH]ncc2CN2CCCCCCC2)c(OC)c1 | -54.7%
COc1ccccc1OCc1nc(C#N)c(NCCCn2ccnc2)o1 | 6.7%
COc1ccc(CCN(C)Cc2c(F)cccc2F)cc1OC | -25.6%

Structure (SMILES) | hERG current change (%, negative = inhibition) at 10uM
CN(C)CCN=Cc1c(O)n(Cc2ccc3c(c2)OCO3)c(=O)c2ccccc12 | -13.8%
CCOc1ccc(C(=O)N2CCN(c3cccc(C)c3C)CC2)cc1 | -79.9%
O=C(COCc1cc(-c2ccc3c(c2)OCO3)on1)N1CCCCC1 | 4.66%
CCOc1ccc(CN2CCN(C(=O)c3ccccc3)CC2)cc1 | -39.5%
Cc1ccc2sc(N(CCCN(C)C)C(=O)c3ccc(S(=O)(=O)N4CCOCC4)cc3)nc2c1C.Cl | -35.9%
O=C(NCCc1nc2ccccc2[nH]1)c1ccco1 | 2.94%
CC(=O)n1cc([C@H]2C=C(C(=O)NCc3ccccc3)O[C@@H](OCCCCO)C2)c2ccccc21 | -62%
C/C=C(\C)CN1CCCC(CO)(Cc2ccccc2)C1 (centres unmarked) | 10.4%
Cc1[nH]n(-c2ccc([N+](=O)[O-])cc2)c(=O)c1C=NCCN1CCN(C(=O)c2ccc(F)cc2)CC1 | -73.7%
C1CCC(NC2=NCCC2)CC1.Cl | -1.01%
COc1cc(OC)cc(C(=O)Nc2ccc3nc4n(c(=O)c3c2)CCCC4)c1 | 11.2%
O=C(CN1C(=O)NC2(CCCCC2)C1=O)N1CCN(S(=O)(=O)c2ccc(F)cc2)CC1 | 4.02%
O=C(CCNS(=O)(=O)c1ccccc1F)N1CCN(C/C=C/c2ccccc2)CC1 | -47.8%
O=C(Nc1ccccn1)Nc1ccccc1Cl | 23.2%
FC(F)(F)c1cccc(-c2nc3nc(Cl)c(Cl)nc3[nH]2)c1 | 30.4%
COc1ccccc1N1CCN(CC(O)COc2ccc3c(c2)OCO3)CC1.Cl (centres unmarked) | -33.7%
COc1ccc(CCNS(=O)(=O)c2ccc(Br)s2)cc1 | -5.73%
COc1ccc(CNC(C)C2COc3ccccc3O2)c(OC)c1.O=C(O)C(=O)O (centres unmarked) | -63.2%
